# Assay results as given in PubChem BioAssay (EPA / NIEHS).
# Calls of active or inactive are those of the source. The calls were made as follows: active = hit-call score of the fitted dose curve at least 0.9, where 1 is the maximum; inactive = score below 0.9.
# Read-out: Monocyte Chemoattractant Protein-1 (MCP1), CCL2 (gene 6347)
# Test: BSK_3C_MCP1: BioMAP Diversity Plus: 3C Assay for Monocyte Chemoattractant Protein-1 (MCP1) Biomarker Activity (AID 2283017)
# Details: primary human endothelial cells (HUVEC); actives raise or lower the signal
# Method: BSK_3C is a cell-based, multiplexed-readout assay that uses umbilical vein endothelium, a human vascular primary cell, with measurements taken at 24 hours after chemical dosing in a 96-well plate.BSK_3C_MCP1 is an assay component measured in the BSK_3C assay. It measures MCP-1 antibody related to regulation of gene expression using ELISA technology.Data from the assay component BSK_3C_MCP1 was analyzed into 1 assay endpoint. This assay endpoint, BSK_3C_MCP1, was analyzed with bidirectional fitting relative to DMSO as the negative control and baseline of activity. Using a type of binding reporter, gain or loss-of-signal activity can be used to understand changes in the signaling as they relate to the gene CCL2. Furthermore, this assay endpoint can be referred to as a primary readout, because this assay has produced multiple assay endpoints where this one serves a signaling function. To generalize the intended target to other relatable targets, this assay endpoint is annotated to the cytokine intended target family, where the subfamily is chemotactic factor.
# The levels of cell surface (or secreted, indicated by the prefix "s") biomarker endpoints were measured by ELISA. Overt cytotoxicity to cells in confluent adherent cultures (all systems other than the BT system) was assessed by measuring total protein levels using sulforhodamine B (SRB) staining in parallel cultures at the time of biomarker measurements, indicated as SRB endpoints. For proliferation assays for adherent cell types, individual cell types are cultured at sub-confluence and relative cell numbers quantified by SRB staining at time points optimized for each system (48 h: 3C and CASM3C systems; 72 h: BT and HDF3CGF systems; 96 h: SAg system). SRB was performed by staining cells with 0.1% SRB after fixation with 10% TCA and reading wells at 560 nm.Viability and proliferation of PBMC (T cells) was quantified by Alamar Blue reduction for the SAg and BT systems. For PBMC viability (referred to as PBMC Cytotoxicity within the assay endpoint names), cells were plated (75,000/well in a 96-well plate) and then chemical samples added for 1 h before addition of activators, SEB and TSST-1 (20 ng/mL final concentration each). Cells were incubated for 90 h. Then, Alamar Blue (20 uL/well) (Invitrogen, Cat DAL1100) was added for 6 h, and the plates were read with a fluorescence microplate reader at 546/580 nm (excitation/emission). For PBMC proliferation, cells were plated and activated as above but incubated for only 16 h prior to addition of Alamar Blue. Plates were read after 6 h.
Compound,AC50,outcome
CCC(C)(NC(=O)c1cc(Cl)c(C)c(Cl)c1)C(=O)CCl (stereo not given),21.1 µM (active),
CCCN(CCOc1c(Cl)cc(Cl)cc1Cl)C(=O)n1ccnc1,,inactive
CCN(CC)C(=O)SCc1ccc(Cl)cc1,3.72 µM (active),
CCCN(CCC)c1c([N+](=O)[O-])cc(C(F)(F)F)cc1[N+](=O)[O-],,inactive
Clc1ccccc1-c1nnc(-c2ccccc2Cl)nn1,,inactive
CNC(=O)/C=C(\C)OP(=O)(OC)OC,,inactive
CC[C@H](C)[C@H]1O[C@]2(C=C[C@@H]1C)C[C@@H]1C[C@@H](C/C=C(\C)[C@@H](O[C@H]3C[C@H](OC)[C@@H](O[C@H]4C[C@H](OC)[C@@H](O)[C@H](C)O4)[C@H](C)O3)[C@@H](C)/C=C/C=C3\CO[C@@H]4[C@H](O)C(C)=C[C@@H](C(=O)O1)[C@]34O)O2 (tested in a mixture with another compound),6.9 µM (active),
OCCOc1ccccc1,,inactive
CNC(=O)CSP(=S)(OC)OC,,inactive
COP(=S)(OC)Oc1ccc(SC)c(C)c1,,inactive
[2H]C1([2H])[n+]2ccccc2-c2cccc[n+]2C1([2H])[2H],,inactive
CNC(=O)Oc1cccc(N=CN(C)C)c1,,inactive
O=[N+]([O-])c1c(Cl)c(Cl)c(Cl)c(Cl)c1Cl,,inactive
CC(C)(C)C(O)C(Oc1ccc(Cl)cc1)n1cncn1 (stereo not given),,inactive
CCS(=O)(=O)c1cccnc1S(=O)(=O)NC(=O)Nc1nc(OC)cc(OC)n1,,inactive
ClC1C(Cl)C(Cl)C(Cl)C(Cl)C1Cl (stereo not given),,inactive
COc1cc(OC)nc(NC(=O)NS(=O)(=O)c2cc(NC=O)ccc2C(=O)N(C)C)n1,,inactive
O=C(O)C(F)(F)C(F)(F)C(F)(F)C(F)(F)C(F)(F)C(F)(F)C(F)(F)F,,inactive
CC(C)(C)C(O)/C(=C\c1ccc(Cl)cc1Cl)n1cncn1 (stereo not given),30.9 µM (active),
O=[N+]([O-])/N=C1\NCCN1Cc1ccc(Cl)nc1,,inactive

Compound,AC50,outcome
N#CN,,inactive
CC1(C)C(C=C(Cl)Cl)C1C(=O)OC(C#N)c1ccc(F)c(Oc2ccccc2)c1 (stereo not given),,inactive
CCc1ccc(C(=O)NN(C(=O)c2cc(C)cc(C)c2)C(C)(C)C)cc1,4.84 µM (active),
CCC(C)Nc1c([N+](=O)[O-])cc(C(C)(C)C)cc1[N+](=O)[O-] (stereo not given),31.3 µM (active),
CCOC1Oc2ccc(OS(C)(=O)=O)cc2C1(C)C (stereo not given),24.8 µM (active),
COP(=O)(OC)OC=C(Cl)Cl,,inactive
CCOCN(C(=O)CCl)c1c(C)cccc1CC,,inactive
O=S1OCC2C(CO1)C1(Cl)C(Cl)=C(Cl)C2(Cl)C1(Cl)Cl (stereo not given),30.3 µM (active),
CCOc1nc(NC)nc(NC(=O)NS(=O)(=O)c2ccccc2C(=O)OC)n1,,inactive
Cc1[nH]c(=O)n(C(C)(C)C)c(=O)c1Cl,,inactive
Oc1ccc(Cl)cc1Cc1ccccc1,34.8 µM (active) [middle of 7 runs],
O=C(Nc1ccccc1)Nc1cnns1,,inactive
CN1CSC(=S)N(C)C1,31.2 µM (active),
C[C@H]1[C@H](c2ccc(Cl)cc2)SC(=O)N1C(=O)NC1CCCCC1,20 µM (active),
COC(=O)c1ccccc1CS(=O)(=O)NC(=O)Nc1nc(OC)cc(OC)n1,,inactive
O=S(=O)(O)C(F)(F)C(F)(F)C(F)(F)C(F)(F)C(F)(F)C(F)(F)C(F)(F)C(F)(F)F,,inactive
CNC(=O)Oc1ccccc1OC(C)C,,inactive
CC(C)OC(=O)Nc1cccc(Cl)c1,,inactive
COc1nn(CSP(=S)(OC)OC)c(=O)s1,,inactive
C#CCN1C(=O)COc2cc(F)c(N3C(=O)C4=C(CCCC4)C3=O)cc21,,inactive
